Compounds with a hit are over-represented: about 21% of the library has one in this group of screens.
Shiga inhibitor = Shiga toxin inhibition. AID 2315. Vero cells, Shiga toxin protein synthesis inhibition reporter. inhibition, % at 38.7 µM. 9.2% of 290,000 active; in the data active = inhibition mostly above about 28%, no sharp cut-off; inactive = mostly below about 43%
NS1 function inh = influenza NS1 inhibition; Potency, µM (titrated, usually from 46.1 µM); 0.4% of 270,000 active; AID 2326; calls by dose curve; also: actives are rising curves; nearly all actives have a fitted effect of over 50% in size
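Read-out: OD600 growth recovery of NS1-expressing budding yeast. Cells grown overnight at 30C in -URA glucose medium, washed, resuspended and diluted 1:100 in 2% galactose assay medium, pH 6.0. Same strain lacking NS1 served as positive control.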
Giardia FBPA inh = Giardia lamblia aldolase inhibition; purified Giardia FBPA; Potency, µM (series often up to 59.6 µM), most hits filed as inhibitors; 0.71% of 290,000 active; AID 2451; also: nearly all actives have a fitted effect of over 55% in size
Target sequence (A8B2U2 whole entry, looked up): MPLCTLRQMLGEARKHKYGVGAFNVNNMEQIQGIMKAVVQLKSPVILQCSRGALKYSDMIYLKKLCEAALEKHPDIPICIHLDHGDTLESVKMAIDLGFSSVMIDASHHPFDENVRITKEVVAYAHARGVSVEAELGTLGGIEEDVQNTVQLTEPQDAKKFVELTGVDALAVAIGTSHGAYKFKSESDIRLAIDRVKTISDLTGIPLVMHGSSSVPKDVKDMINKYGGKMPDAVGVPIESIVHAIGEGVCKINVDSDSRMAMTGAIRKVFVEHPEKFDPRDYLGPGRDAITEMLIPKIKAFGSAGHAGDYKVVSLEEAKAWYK
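Giardia FBPA (40 nM reagent) was preincubated 10 min at RT with compound (up to 57.5 uM final), then substrate plus GAPDH/TPI/NAD/arsenate coupling system with diaphorase/resazurin was added; resorufin fluorescence (525/598 nm) was read after 20 min.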
Pf growth 96h = P. falciparum growth inhibition at 96 hours. P. falciparum luciferase reporter growth, 96 h. Potency, µM (series often up to 28.7 µM), actives largely listed as inhibitors. 6.9% of 320,000 active
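Plates of compound plus infected erythrocytes (2% hematocrit, 0.05% parasitemia final) incubate 96 hours, 37 C, 5% CO2. Detection reagent added; reduced luminescence from the parasites' luciferase reporter flags inhibition.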
CHX counter = counter-screen hit for Shiga toxin inhibitors, cycloheximide; AID 2314; cell reporter, cycloheximide protein synthesis inhibition counterscreen; 12% of 300,000 active; max response, %; in the data active = max response mostly above about 13%, no sharp cut-off; inactive = mostly below about 14%; also: read at 38.3 µM for the half of the compounds with a filed dose
Pf growth 48h = inhibits P. falciparum growth in the first generation, 48 h | Potency, µM (highest dose often 28.7 µM), most hits filed as inhibitors | 5.9% of 310,000 active | P. falciparum luciferase growth in erythrocytes, 48 h | AID 504832
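Cell-based growth assay: transgenic P. falciparum expressing firefly luciferase, cultured in red cells within RPMI 1640 containing 0.5% w/v Albumax, 24 mM bicarbonate and gentamycin. A drop in luciferase activity indicates inhibition.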
A number is an active result; n = inactive; u = inconclusive; x = no result shown; + = active, no number; ! = a repeat was not active; [ ] = remark or other dose. Unless noted, calls follow the shape of the dose curve; as a rule, active = well fitted curve in the direction sought with a large enough effect; inconclusive = small, poorly fitted or top-dose-only effect, or another doubt; inactive = no such curve, though single readings can be large; an effect the other way counts as inactive or inconclusive.

SMILES	Shiga inhibitor	NS1 function inh	Giardia FBPA inh	Pf growth 96h	CHX counter	Pf growth 48h
CCN(CC)CCC#CC1(O)c2ccccc2-c2ccccc21	x	n	n	3.3µM	n	n
CCOc1ccc2c(c1)C(C)=CC(C)(C)N2C(=O)Nc1ccccc1F	n	n	u	9.28µM	n	n
CSc1ncccc1C(=O)NC1CCCc2c1cnn2-c1ccc(C)c(C)c1 (configuration not stated)	n	n	n	n	n	n
O=C(Cc1c(F)cccc1Cl)Nc1cc(S(=O)(=O)N2CCCCC2)ccc1N1CCOCC1	n	n	n	u	n	12µM
CCNc1ccccc(-c2ccc3ccccc3n2)c1=O	133.8	n	u	n	40.5	n
CCOc1nc(NC(=O)NS(=O)(=O)Oc2cccc(Cl)c2)nc(-c2ccccc2)n1	n	n	n	n	16.8	n
C#CCOCCOCCOCCNc1nc(N2CCN(C(=O)CCCCCCCCCCNC(=O)[C@H](CCCCN)n3cc(C[C@@H](C)CC)nn3)CC2)nc(N2CCN(C(=O)CCCCCCCCCCNC(=O)[C@@H]([C@H](C)O)n3cc(C)nn3)CC2)n1	x	x	x	0.37µM	x	2.08µM
Cn1nccc1C(=O)NC1CCCc2c1cnn2-c1ccc(C(C)(C)C)cc1 (configuration not stated)	n	n	x	n	n	n
Cc1ccccc1OCc1nc2ccc(S(=O)(=O)N3CCOCC3)cc2[nH]1	n	n	n	u	n	x
Cc1ccccc1C(=O)NCCc1nnc(SCC(=O)Nc2nc(-c3ccccc3)cs2)n1C	n	n	n	13.1µM	n	n
Cc1ccc(S(=O)(=O)NC(=O)O[C@@H]2C(=O)c3cc(Br)ccc3O[C@H]2c2ccc3c(c2)OCO3)cc1	x	x	n	x	x	x
Cc1nn(-c2ccccc2)cc1C(=S)Nc1ccccc1	64	n	n	n	27	n
CN1CCN(C2=Cc3ccccc3Sc3cc(F)c(F)cc32)CC1	n	n	n	u	n	6.6µM
CCOc1ccc(NC(=O)N(Cc2ccc(C)cc2)Cc2ccccn2)cc1	n	n	n	n	n	n
CC1(C)CC(=O)c2c(noc2-c2ccccc2)C1	57.6	n	n	u	31.2	u
O=C(Cn1cnc2ccccc2c1=O)NC1CCS(=O)(=O)C1 (configuration not stated)	x	x	x	u	x	n
CCc1nnc(NC(=O)c2ccc(S(=O)(=O)N(C)c3ccccc3)cc2)o1	n	x	u	u	n	u
O=C(c1cc([N+](=O)[O-])ccc1N1CCOCC1)N1CCN(c2ccccc2)CC1	n	n	x	n	n	n
O=C(O)c1ccc(NC(=O)c2ccccc2NC(=O)c2cccc(Br)c2)cc1	x	n	n	n	n	n
O=[N+]([O-])c1ccc(O)c(C(C#Cc2ccccc2)N2CCOCC2)c1 (configuration not stated)	66	n	n	n	26	n
CC(C)(C)C(=O)Nc1scc(-c2ccc(-c3ccccc3)cc2)c1C(=O)O	n	n	n	n	n	u
O=C(Cn1cc(C(=O)COc2ccccc2)c2ccccc21)NCc1ccco1	51.9	u	n	n	25.5	n
COc1ccc(/C=C2\SC(=S)N(CCCC(=O)N3CCN(C)CC3)C2=O)cc1	n	n	n	u	n	u
Cc1ccc(C(=O)N/N=C\c2ccc(Br)o2)o1	n	n	n	n	n	u
C/C(O)=C(\N=Nc1cc(C)ccc1O)C(N)=O	n	n	n	n	n	n
SMILES	Shiga inhibitor	NS1 function inh	Giardia FBPA inh	Pf growth 96h	CHX counter	Pf growth 48h
O=C(/C=C/Nc1ccc(F)cc1)c1ccc(Oc2ncccn2)cc1	n	n	n	n	15.4	n
Cc1nnc(SCC(=O)Nc2nc(-c3ccc(F)cc3)cs2)[nH]c1=O	n	n	n	n	21.4	n
COCCN1C=C(C(=O)OC)C(c2cc(Br)c(OC)c(OC)c2)C(C(=O)OC)=C1	n	n	n	n	n	3.3µM
CCOc1ccc(-c2nnc(N)s2)cc1	142	n	n	n	25	n
Cc1nc(Nc2cccc(C(C)O)c2)c2nnn(Cc3ccc(F)cc3)c2n1 (configuration not stated)	n	n	n	u	n	n
O=C(O)/C=C/c1coc2ccc(F)cc2c1=O	+	n	n	n	23	n
CCC(C)Nc1nc2c(c(=O)n(C)c(=O)n2C)n1Cc1cccc(C)c1 (configuration not stated)	n	n	n	n	n	15µM
COc1cc(O)c(C(CC(=O)N2CCCCC2)c2cc(OC)c(OC)c(OC)c2)c(OC)c1 (configuration not stated)	81.0!	n	n	u	46.6!	n
O=C(COC(=O)CNC(=O)c1ccccc1)Nc1ccc2c(c1)OCO2	n	x	n	n	n	n
CCOc1cccc(CNc2ccc(O)cc2)c1OCc1ccc(Cl)cc1	n	n	u	n	n	u
O=[N+]([O-])c1ccccc1OC/C(=N\O)c1ccccc1	41	n	n	n	15	n
O=c1c(-c2ccccc2)nc2cncnc2n1Cc1ccccc1	x	x	n	x	x	x
Cc1cccc(NC(=O)CSc2nnc(NC(=O)c3ccco3)s2)c1	43.0	x	n	n	n	n
S=C(NCCc1ccccc1)N1CCN(C(c2ccccc2)c2ccccc2)CC1	n	n	n	u	n	9.28µM
CCOc1ccc2[nH]c(=O)c(C(c3nnnn3Cc3ccco3)N3CCC(C)CC3)cc2c1 (configuration not stated)	n	n	u	n	n	u
Cc1ccc(C(CC(=O)N2CCCC2)c2ccccc2)c(O)c1 (configuration not stated)	n	n	n	u	n	n
CCCNC(=O)c1ccc(N2CCC3(CC2)CC(c2ccccc2)=NO3)c(NC(=O)c2cccc(OC)c2)c1	n	n	n	2.1µM	n	u
CCC#CCOCC(=O)Nc1ccccc1	x	x	n	x	x	x
O=C(NCCO)/C(=C/c1ccc2c(c1)OCO2)NC(=O)c1ccc(Br)cc1	74.3	n	n	n	40.6	n
Cn1cc(C(=O)NC2CCCCC2)c(=O)c2cc(S(=O)(=O)N3CCCC3)ccc21	n	n	n	8.3µM	n	n
CSc1cccc(NS(=O)(=O)c2ccc(-c3coc(C)n3)cc2)c1	n	n	x	4.7µM	n	n
CCc1nnc2c3cnn(-c4ccccc4)c3ncn12	67	n	n	n[5.75 µM]	28	n
CCOC(=O)N1CCN(c2ccc(C(F)(F)F)cn2)CC1	n	n	n	u	20	n
Cn1nnc(NC(=O)c2ccccc2F)n1	n	n	n	n	n	n
O=C(/C=C/c1ccc(Cl)cc1)NCCc1ccccc1	n	n	n	n	n	n
SMILES	Shiga inhibitor	NS1 function inh	Giardia FBPA inh	Pf growth 96h	CHX counter	Pf growth 48h
COCCn1c(C)cc(C2=NNC(=Nc3ccc(Cl)cc3Cl)SC2)c1C	n	n	n	u	n	u
COc1ccccc1N1CCN(C(=O)c2c(C)cc(=O)oc2C)CC1	n	n	n	x	n	n
COc1cccc(CN2CCN(CC(=O)NCCc3ccccc3)CC2)c1	n	n	n	n	n	n
COc1ccccc1NC(=S)NNC(=O)c1nn(C)c(C)c1Br	109	n	u	n	52	n
O=C(CN1C(=O)CSc2ccc(S(=O)(=O)N3CCCCC3)cc21)NCc1cccnc1	n	n	n	2.3µM	n	u
CC(C)(C)CC(=O)O/N=C(\N)c1ccncc1	n	n	n	u	n	n
Cc1ccc2nc(-c3ccc(NC(=O)CSc4nccc(=O)[nH]4)cc3)sc2c1	117.4	n	n	n	36.8	n
CN(C(=O)COc1ccc(S(=O)(=O)N2CCOCC2)cc1[N+](=O)[O-])C1CCS(=O)(=O)C1 (configuration not stated)	n	n	n	n	n	n
Cc1cccc(/C=C2\Sc3ccc(C(=O)NCC4CCCO4)cc3N(C)C2=O)c1 (configuration not stated)	n	n	x	u	n	u
COc1ccc(NC(=O)COc2ccc(-c3ccccc3)cc2)cc1	x	x	x	n	x	n
CCOc1ccc(NS(=O)(=O)c2ccc(C(=O)N(C)CC(=O)Nc3ccc(C)cc3)cc2)cc1	x	x	x	n	x	u

Bioassay records: PubChem BioAssay, National Center for Advancing Translational Sciences (NCATS)
